PubChem BioAssay (NCATS)
Several values for one entry are separate records, joined by “and”; a condition that tells them apart may be missing. Identical values can stand only once. Records with an inconclusive call do not appear. Some structures have more than one record in an assay (separate samples or runs), and their calls can disagree. Activity calls are given as the source filed them. Unless noted, calls follow the shape of the dose curve; as a rule, active = well fitted curve in either direction with a large enough effect (not every such curve was filed as active); inconclusive = small, poorly fitted or top-dose-only effect, or another doubt; inactive = flat fitted curve, though single readings scatter.

Tests used:
[1] = AP1 Signaling Pathway (AID 357); details: ME-180 AP-1-bla reporter, EGF-induced, beta-lactamase ratio, 5 h; at 17.2 µM (top of the series) unless noted;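 also: ME-180 reporter cells stimulated with EGF at its EC50 level; % is scaled to controls: 0 for no effect and ±100 for the full control effect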
Method in brief: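 Beta-lactamase reporter under AP-1 response element, ME-180 background. Stimulus: EC50 EGF. Compound exposure 5 h, 37 °C. Detection: CCF4, 2.5 h RT, 460/530 nm. Values: AC50 from titration.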

[2] = target: Cytochrome P450 1A2 (Homo sapiens) (UniProt P05177); assay: p450-cyp1a2 (AID 410; calls by dose curve; also: potency is read from the fitted curve at half-maximal effect;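 as to activity change, negative = inhibition: -100% = full effect of reference inhibitor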)
Method in brief: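 20nM CYP1A2, 100uM Luciferin-ME (=Km), 100mM KPO4; cpd 10 min RT; +NADPH regen, 60 min RT; stop/detect 20 min; luminescence. Normalized to furafylline 57 uM = full inhibition.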

[3] = NFAT Signaling Pathway (AID 444); details: Jurkat NFAT-bla M1, carbachol, beta-lactamase ratio, 5 h; at 17.2 µM (top of the series) unless noted;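 also: carbachol stimulus at about its EC50 of 1 µM final; % is scaled to controls: 0 for no effect and ±100 for the full control effect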
Method in brief: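 Jurkat cells with NFAT-driven β-lactamase reporter and co-expressed M1 receptor, stimulated with carbachol (final 1 uM, ~EC50), compound titration, 5 h at 37 °C. CCF4 loaded 1 h at RT; 460/530 nm ratio gave %activity and AC50.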

[4] = Stat Signaling Pathway (AID 446); details: ME-180 (cervical carcinoma) SIE beta-lactamase reporter, IL-6 stimulated, 5 h; at 17.2 µM (top of the series) unless noted;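 also: ME-180 cervical cancer cells given 40 pM IL-6 alongside compound; SIE-controlled beta-lactamase reporter measured as 460/530 nm FRET emission ratio; % is scaled to controls: 0 for no effect and ±100 for the full control effect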
Method in brief: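 Emission at 460 and 530 nm (excitation 405 nm) reports SIE-controlled beta-lactamase in ME-180 cells. Cells received compound with 40 pM IL-6 for 5 hrs at 37 C; data scaled between 300 pM IL-6 and 125 nM JAK-inhibitor controls.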

[5] = target: Glucocorticoid receptor (Homo sapiens) (UniProt P04150); assay: GR-GFP Redistribution (AID 450;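 active = compounds whose dose series gives a full or clear partial fitted curve of increased nuclear translocation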; also: potency is read from the fitted curve at half-maximal effect); details: U2OS GR-GFP nuclear translocation, laser cytometry, 2 h
[6] = target: Glucocorticoid receptor (Homo sapiens) (UniProt P04150); assay: GR-EFC Redistribution (AID 451; calls by dose curve; also: potency is read from the fitted curve at half-maximal effect); details: CHO-K1 GR-EFC translocation, beta-gal luminescence, 2 h
Method in brief: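 CHO-K1 cells expressing nuclear EA and GR-ED fragments of b-gal; compounds titrated up to 46 uM final, 2 h at 37 C. GR nuclear translocation read as complemented b-gal luminescence after 1 h RT detection.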

[7] = target: Mitogen-activated protein kinase 10 (Mus musculus) (UniProt Q61831); assay: JNK3 AlphaScreen Assay (AID 530);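 also: kinase came from lysate of stimulated human HepG2 cells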; also: potency is read from the fitted curve at half-maximal effect;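 as to activity change, negative = inhibition: signal reports phosphorylation of biotinylated GST-cJun 1-79 at Ser73 with 10 µM ATP; % is scaled to controls: 0 for no effect and ±100 for the full control effect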
Method in brief: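 HepG2 lysate (IL-1b/TNFa pre-activated) + biotin-GST-cJun 1-79 + anti-pSer73 cJun; cpd titration, 15 min RT; ATP 10 uM start; Tris pH 7.6, MgCl2, DTT, vanadate; beads in EDTA buffer; AlphaScreen.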

[8] = target: 3',5'-cyclic-AMP phosphodiesterase 4B (Homo sapiens) (UniProt Q07343); assay: qHTS Assay for Inhibitors of PDE-IV (AID 607; active = well fitted activation curve with a large enough effect in the main read-out, with a control signal flat, not every such curve was filed as active; also: % of control where 0% means no effect)
Method in brief: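 The readout is membrane depolarisation from a cAMP-sensing CNG channel, detected with a potential dye at ex 535/em 590. Cells were HEK293-derived (endogenous PDE-IV) at 1000 cells/well, titrated up to 22.9 uM final.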

[9] = Cell Viability - BJ (AID 421; calls by dose curve;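 also: potency is read from the fitted curve at half-maximal effect; cells exposed to compound for 40 hours at 37 °C before readout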); details: BJ fibroblast viability, qHTS
Method in brief: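 Cytotoxicity in human BJ foreskin fibroblasts is scored as loss of cellular ATP after a 40-hour exposure, measured by luciferase luminescence. Controls are DMSO and 100 uM tamoxifen.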

[10] = Cell Viability - Hek293 (AID 427;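 active = compounds whose dose-response curve shows a full or clear partial loss of cell viability, called from curve shape rather than a numeric limit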;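 also: potency is read from the fitted curve at half-maximal effect; cells exposed to compound for 40 hours at 37 °C before reading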); details: qHTS
Method in brief: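 qHTS, human embryonic kidney (adenovirus-transformed) cells; 40 hr cpd, 37 °C; CellTiter-Glo ATP luminescence. Norm: DMSO = 0, 100 uM tamoxifen = 100% inhibition. Hill-fit AC50.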

[11] = Cell Viability - HepG2 (AID 433; calls by dose curve;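 also: potency is read from the fitted curve at half-maximal effect; potency for ATP loss meaning cytotoxicity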); details: qHTS
Method in brief: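 Read-out is luciferase-based quantitation of cellular ATP as a measure of viable HepG2 cells after 40 h treatment at 37 °C. Signal decrease is scaled between DMSO-only and 100 uM tamoxifen controls, with AC50 fitted by the Hill equation.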

[12] = Cell Viability - SK-N-SH (AID 435; calls by dose curve; also: potency is read from the fitted curve at half-maximal effect); details: SK-N-SH neuroblastoma cell viability qHTS
Method in brief: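 Luminescent ATP signal served as the viability read-out after 40 hours of compound treatment of human neuroblastoma SK-N-SH cells. Concentration-response data, scaled between DMSO and 100 uM tamoxifen, gave AC50 values by standard Hill modeling.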

[13] = Cell Viability - N2a (AID 540; active = well fitted curve in the direction sought with a large enough effect; an effect the other way counts as inactive or inconclusive;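 also: plate controls were DMSO alone for no effect and tamoxifen control for full effect; nearly all actives have a fitted effect of over 45% in size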); details: N2a mouse neuroblastoma cell viability; activity change, negative = cytotoxicity: at 92.2 µM (top of the series)
Method in brief: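 N2a mouse neuroblastoma, 1500 cells/well, 5 hr settle; compound 40 hr, 37 °C; CellTiter-Glo 20 min RT; luminescence; Hill-fit AC50.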

[14] = Cell Viability - NIH 3T3 (AID 541; active = well fitted curve in the direction sought with a large enough effect; an effect the other way counts as inactive or inconclusive;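 also: plate controls were DMSO alone for no effect and tamoxifen positive control for full effect; nearly all actives have a fitted effect of over 25% in size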); details: NIH 3T3 cell viability, qHTS; activity change, negative = cytotoxicity: at 92.2 µM (top of the series)
Method in brief: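 qHTS format; 40 hr compound exposure, 37 °C; CellTiter-Glo luminescence (cellular ATP) read-out after 20 min at RT. Decrease in ATP = cytotoxicity; AC50 from standard Hill fit.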

[15] = Cell Viability - H-4-II-E (AID 543; active = well fitted curve in the direction sought with a large enough effect; an effect the other way counts as inactive or inconclusive; also: nearly all actives have a fitted effect of over 35% in size; also: potency is read from the fitted curve at half-maximal effect)
Method in brief: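 qHTS, rat hepatoma H-4-II-E, 1500 cells/well; 40 hr compound exposure, 37 °C; CellTiter-Glo ATP luminescence after 20 min RT; AC50 by standard Hill fit.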

[16] = Cell Viability - SH-SY5Y (AID 544; active = well fitted curve in the direction sought with a large enough effect; an effect the other way counts as inactive or inconclusive;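 also: 0% = DMSO alone and -100% = 100 µM tamoxifen; nearly all actives have a fitted effect of over 55% in size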); details: SH-SY5Y neuroblastoma cell viability
Method in brief: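 SH-SY5Y, 1500 cells/well, 5 hr pre-incubation 37 °C; cpd 40 hr 37 °C; CellTiter-Glo 20 min RT; luminescence (ATP) read. qHTS concentration-response, Hill fit → AC50. Tamoxifen, doxorubicin as positive controls.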

[17] = Cell Viability - Mesenchymal (AID 546; active = well fitted curve in the direction sought with a large enough effect; an effect the other way counts as inactive or inconclusive;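 also: cells exposed to compound for 40 hours before reading; 0% = DMSO only and -100% = 100 µM tamoxifen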)
Method in brief: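 Human renal mesenchymal cells (glomerulus-derived), 1000 cells/well, 5 hr 37 °C pre-incubation; compound 40 hr, 37 °C; CellTiter-Glo, 20 min RT; luminescence; AC50 via Hill equation.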

[18] = Cellular Toxicity (caspase-3) Jurkat (AID 655; active = well fitted curve in the direction sought with a large enough effect; an effect the other way counts as inactive or inconclusive;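 also: cells exposed to compound for 16 h at 37 °C before reading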)
Method in brief: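 5000 Jurkat cells/well; compound 16 hr, 37 °C; Caspase-Glo 3/7 added, 20 min RT; luminescence read. Norm: DMSO = 0%, tamoxifen 100 uM = 100%. AC50, Hill model.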

[19] = Cell Viability - Jurkat (AID 426;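 active = dose-dependent loss of cell ATP signal giving a full or clear fitted curve, ranked by lower potency value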;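 also: potency is read from the fitted curve at half-maximal effect; cells exposed to compound for 40 hours at 37 °C before ATP read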); details: qHTS
Method in brief: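 Luminescent ATP read-out (CellTiter-Glo, 20 min at room temperature) after 40 hr compound exposure at 37 °C of Jurkat E6-1 cells, 5000/well. Decreased ATP taken as cytotoxicity; AC50 from standard Hill equation.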

[20] = Cell Viability - Renal Proximal Tubule (AID 545; active = well fitted curve in the direction sought with a large enough effect; an effect the other way counts as inactive or inconclusive;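 also: 0% = DMSO only and -100% = 100 µM tamoxifen; nearly all actives have a fitted effect of over 40% in size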)
Method in brief: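 Luminescent ATP signal (CellTiter-Glo) served as the viability read-out after 40 hr compound exposure of freshly isolated rat proximal tubule cells at 37 °C. Concentration-dependent ATP loss was fitted with the Hill equation to give AC50.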

[21] = viability change, negative = cytotoxic: at 92.2 µM (top of the series)

3',5'-cyclic-AMP phosphodiesterase 4B (Homo sapiens), sequence (Q07343 whole entry, looked up): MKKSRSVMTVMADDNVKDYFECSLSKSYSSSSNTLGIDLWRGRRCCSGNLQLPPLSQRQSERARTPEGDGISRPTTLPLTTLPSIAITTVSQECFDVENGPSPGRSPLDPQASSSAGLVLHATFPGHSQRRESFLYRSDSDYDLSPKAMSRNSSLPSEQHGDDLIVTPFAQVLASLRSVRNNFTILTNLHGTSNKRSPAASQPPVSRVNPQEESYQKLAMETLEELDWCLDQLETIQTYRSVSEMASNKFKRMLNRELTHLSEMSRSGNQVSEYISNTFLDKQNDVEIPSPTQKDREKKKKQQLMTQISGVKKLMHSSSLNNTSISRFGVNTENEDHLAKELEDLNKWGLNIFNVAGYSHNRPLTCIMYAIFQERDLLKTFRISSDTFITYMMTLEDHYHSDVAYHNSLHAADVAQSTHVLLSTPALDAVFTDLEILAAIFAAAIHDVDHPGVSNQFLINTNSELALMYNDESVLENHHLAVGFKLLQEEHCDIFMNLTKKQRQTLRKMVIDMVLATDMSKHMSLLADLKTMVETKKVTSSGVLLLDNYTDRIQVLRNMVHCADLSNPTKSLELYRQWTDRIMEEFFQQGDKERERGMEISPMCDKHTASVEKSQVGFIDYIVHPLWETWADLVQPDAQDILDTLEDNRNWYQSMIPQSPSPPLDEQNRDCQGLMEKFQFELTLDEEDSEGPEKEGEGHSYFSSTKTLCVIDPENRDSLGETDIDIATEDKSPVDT
Cytochrome P450 1A2 (Homo sapiens), sequence (P05177 whole entry, looked up): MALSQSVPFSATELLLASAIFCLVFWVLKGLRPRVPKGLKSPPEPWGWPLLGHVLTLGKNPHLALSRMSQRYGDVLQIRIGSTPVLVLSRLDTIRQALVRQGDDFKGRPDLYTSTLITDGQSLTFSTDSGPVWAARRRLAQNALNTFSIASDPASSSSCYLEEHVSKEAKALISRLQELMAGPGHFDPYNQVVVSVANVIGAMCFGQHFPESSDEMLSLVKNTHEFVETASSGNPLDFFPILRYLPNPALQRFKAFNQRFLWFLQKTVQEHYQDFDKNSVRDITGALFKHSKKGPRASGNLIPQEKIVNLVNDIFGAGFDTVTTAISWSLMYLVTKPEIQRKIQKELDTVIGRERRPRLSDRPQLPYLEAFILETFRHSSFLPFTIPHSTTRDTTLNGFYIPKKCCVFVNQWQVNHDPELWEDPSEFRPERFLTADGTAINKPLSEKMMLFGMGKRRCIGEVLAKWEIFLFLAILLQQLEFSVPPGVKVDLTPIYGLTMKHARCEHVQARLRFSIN
Glucocorticoid receptor (Homo sapiens), sequence (P04150 whole entry, looked up, the tested form may be a part): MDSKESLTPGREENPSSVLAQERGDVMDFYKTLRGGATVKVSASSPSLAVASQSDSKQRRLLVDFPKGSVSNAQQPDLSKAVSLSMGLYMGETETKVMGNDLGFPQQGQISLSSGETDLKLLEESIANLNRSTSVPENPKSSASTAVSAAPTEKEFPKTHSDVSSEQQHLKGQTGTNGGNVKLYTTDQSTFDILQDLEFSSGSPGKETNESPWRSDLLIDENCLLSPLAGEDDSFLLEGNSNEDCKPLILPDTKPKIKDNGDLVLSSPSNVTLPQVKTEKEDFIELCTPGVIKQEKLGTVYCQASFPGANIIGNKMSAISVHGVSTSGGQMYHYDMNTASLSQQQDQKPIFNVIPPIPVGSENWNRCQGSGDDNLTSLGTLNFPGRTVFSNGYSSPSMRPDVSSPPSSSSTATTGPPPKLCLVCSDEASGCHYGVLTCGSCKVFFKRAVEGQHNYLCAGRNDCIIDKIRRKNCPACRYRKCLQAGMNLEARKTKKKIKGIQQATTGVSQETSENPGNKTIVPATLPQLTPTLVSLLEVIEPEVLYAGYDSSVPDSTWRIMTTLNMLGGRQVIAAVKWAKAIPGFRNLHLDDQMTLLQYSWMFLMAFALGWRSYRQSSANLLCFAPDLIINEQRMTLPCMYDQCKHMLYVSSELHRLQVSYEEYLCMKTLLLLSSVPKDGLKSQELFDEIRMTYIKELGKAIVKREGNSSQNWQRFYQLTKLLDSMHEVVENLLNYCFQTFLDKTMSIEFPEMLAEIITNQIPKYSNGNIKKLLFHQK

COc1cnc(NS(=O)(=O)c2ccc(N)cc2)nc1
inactive: activity change, negative = inhibition [1] -7.19% | Potency [2] | activity change, negative = inhibition [3] -4.83% | activity, negative = inhibition [4] -4.71% | Potency [5] > 20.6 µM | Potency [6] > 20.6 µM | Potency [7] | outcome [8]

COC(=O)Nc1nc2ccc(C(=O)c3ccccc3)cc2[nH]1
inactive: activity change, negative = inhibition [1] 17.1% and -8.17% | activity, negative = inhibition [4] -12.3% and -12% | Potency [5] > 20.6 µM | Potency [6] > 20.6 µM | Potency [7] | outcome [8]
active: Potency [2] 3.98 µM

NC(=O)c1cccc(N)c1
active: Potency [2] 15.8 µM
inactive: activity change, negative = inhibition [1] 11.6% [at 38 µM] | activity change, negative = inhibition [3] 1.89% [at 38 µM] | activity, negative = inhibition [4] 1.75% [at 38 µM] | Potency [5] > 46 µM | Potency [6] > 46 µM | Potency [7] | outcome [8]

CC(=O)[C@H]1CC[C@H]2[C@@H]3CCC4=CC(=O)CC[C@]4(C)[C@H]3CC[C@]12C
inactive: activity change, negative = inhibition [1] 1.43% | Potency [9] > 92 µM | Potency [11] > 92 µM | Potency [12] > 92 µM | activity change, negative = inhibition [3] -29.5% | activity, negative = inhibition [4] 2.68% | Potency [7] | viability change, negative = cytotoxic ([16]; at 92.2 µM (top of the series)) -22.5% | Potency [17] | outcome [18]
active: Potency [10] 48.5 µM | activity change, negative = cytotoxicity [13] -96.5% and -82.2% | activity change, negative = cytotoxicity [14] -129% | Potency [15] 39.8 µM | viability change, negative = cytotoxic [16, 21] -101%

NC(N)=NC(N)=NCCc1ccccc1
inactive: activity change, negative = inhibition [1] 5.09% and 3.64% | Potency [19] > 92 µM | Potency [10] > 92 µM | Potency [12] > 92 µM | activity change, negative = inhibition [3] -2.75% and 12.2% | activity, negative = inhibition [4] 9.3% and 14.4% | Potency [5] > 20.6 µM | Potency [6] > 20.6 µM | Potency [7] | Potency [16, 21] | Potency [20] | Potency [17] | outcome [8] | outcome [18]
active: activity change, negative = cytotoxicity [13] -109%

Cc1ncc([N+](=O)[O-])n1CCO
inactive: activity change, negative = inhibition [1] 7.25% and 11.7% | Potency [2] | Potency [9] > 92 µM | Potency [19] > 92 µM | Potency [10] > 92 µM | Potency [11] > 92 µM | Potency [12] > 92 µM | activity change, negative = inhibition [3] -4.16% and -8.01% | activity, negative = inhibition [4] 4.79% and 0.586% | Potency [7] | Potency [13] | activity change, negative = cytotoxicity [14] -7.75% | Potency [15] | Potency [16, 21] | Potency [20] | Potency [17] | outcome [8] | outcome [18]

O=C(O)c1cc(=O)[nH]c(=O)[nH]1
inactive: Potency [9] > 92 µM | Potency [19] > 92 µM | Potency [10] > 92 µM | Potency [11] > 92 µM | Potency [12] > 92 µM | Potency [7] | Potency [13] | activity change, negative = cytotoxicity [14] -4.07% | Potency [15] | Potency [16, 21] | Potency [20] | Potency [17] | outcome [18]

O=c1oc2c(O)c(O)cc3c(=O)oc4c(O)c(O)cc1c4c23
inactive: Potency [5] > 46 µM | Potency [6] > 46 µM
active: Potency [2] 15.8 µM | Potency [7] 1.26 µM

N[C@@H](C(=O)N[C@@H]1C(=O)N2C(C(=O)O)=C(Cl)CS[C@H]12)c1ccccc1
inactive: activity change, negative = inhibition [1] 0.208% | activity change, negative = inhibition [3] 7.31% | activity, negative = inhibition [4] 1.22% | Potency [5] > 20.6 µM

O=C(N[C@H](CO)[C@H](O)c1ccc([N+](=O)[O-])cc1)C(Cl)Cl
inactive: Potency [9] > 92 µM | Potency [19] > 92 µM | Potency [10] > 92 µM | Potency [11] > 92 µM | Potency [12] > 92 µM | Potency [7] | Potency [13] | activity change, negative = cytotoxicity [14] -14.2% | Potency [15] | Potency [16, 21] | Potency [20] | Potency [17] | outcome [18]

Cn1c(=O)c2c(ncn2CC(O)CO)n(C)c1=O (stereo not drawn)
inactive: activity change, negative = inhibition [1] 2.4% | activity change, negative = inhibition [3] 10.5% | activity, negative = inhibition [4] 1.2% | Potency [5] > 20.6 µM

CC[C@H](NC(C)C)[C@H](O)c1ccc(O)c2[nH]c(=O)ccc12
inactive: Potency [5] > 46 µM | Potency [6] > 46 µM

CC(C)(Sc1cc(C(C)(C)C)c(O)c(C(C)(C)C)c1)Sc1cc(C(C)(C)C)c(O)c(C(C)(C)C)c1
inactive: activity change, negative = inhibition [1] 1.37% | activity change, negative = inhibition [3] 10.7% | activity, negative = inhibition [4] 5.26% | Potency [5] > 20.6 µM | Potency [6] > 20.6 µM | Potency [7] | outcome [8]
